# Measured values published in PubChem BioAssay (NCATS).
# Inconclusive results are not listed. Active and inactive are the calls of the source. Calls come from the whole dose curve; as a rule, active = well fitted curve in the direction sought with a large enough effect; inconclusive = small, poorly fitted or top-dose-only effect, or another doubt; inactive = no such curve, though single readings can be large; an effect the other way counts as inactive or inconclusive. Residues, ends and D or L forms follow the SMILES beside them. *: point of attachment. Cbz = O=C(OCc1ccccc1)*
# Test system: not listed separately
# Assay: qHTS of Trypanosoma Brucei Inhibitors: LOPAC Validation (AID 624147)
# Settings: purified enzyme assay, luminescence, 45 min; series mostly up to 57.5 µM; activity change, negative = inhibition: at the top concentration
# How it was run: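 Assay buffer: 50 mM TEA pH 7.2, 100 mM KCl, 10 mM MgCl2, 0.05% BSA, 0.01% Tween-20. Pyruvate kinase from T. brucei plus substrate met compound, then ADP (130 uM final). Luminescence was read post 45 min RT.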
# Note: 0% is about no effect.
row,SMILES,"activity change, negative = inhibition"
1,COC(=O)C1=C(C)NC(C)=C([N+](=O)[O-])C1c1ccccc1C(F)(F)F (stereo not given),-7.88% (inactive)
2,Cn1c(=O)c2[nH]c(-c3ccc(S(=O)(=O)O)cc3)nc2n(C)c1=O,-16.9% (inactive)
3,C/C(=C\c1ccc(C(=O)O)cc1)c1ccc2c(c1)C(C)(C)CCC2(C)C,-6.63% (inactive)
4,O=C(O)C1CCNCC1,-5.76% (inactive)
5,CC(N)(C(=O)O)c1ccc(C(=O)O)cc1 (stereo not given),-4.51% (inactive)
6,Nc1ccc(CCNc2ncnc3c2ncn3C2OC(CO)C(O)C2O)cc1 (stereo not given),-6.64% (inactive)
7,CN(C)S(=O)(=O)c1ccc2c(c1)/C(=C/c1cc3c([nH]1)CCCC3)C(=O)N2,-11.1% (inactive)
8,NCCCCN,-14.3% (inactive)
9,CCN(CC)CCOC(=O)c1cc(Cl)c(N)cc1OC,3.06% (inactive)
10,CC(=O)C(C)=O,-1.94% (inactive)
11,CCCN(CCc1ccccc1)C1CCc2c(O)cccc2C1 (stereo not given),-5.47% (inactive)

# Molecular target: Glucagon-like peptide 1 receptor (Homo sapiens) (UniProt P43220)
# Sequence (P43220 whole entry, looked up): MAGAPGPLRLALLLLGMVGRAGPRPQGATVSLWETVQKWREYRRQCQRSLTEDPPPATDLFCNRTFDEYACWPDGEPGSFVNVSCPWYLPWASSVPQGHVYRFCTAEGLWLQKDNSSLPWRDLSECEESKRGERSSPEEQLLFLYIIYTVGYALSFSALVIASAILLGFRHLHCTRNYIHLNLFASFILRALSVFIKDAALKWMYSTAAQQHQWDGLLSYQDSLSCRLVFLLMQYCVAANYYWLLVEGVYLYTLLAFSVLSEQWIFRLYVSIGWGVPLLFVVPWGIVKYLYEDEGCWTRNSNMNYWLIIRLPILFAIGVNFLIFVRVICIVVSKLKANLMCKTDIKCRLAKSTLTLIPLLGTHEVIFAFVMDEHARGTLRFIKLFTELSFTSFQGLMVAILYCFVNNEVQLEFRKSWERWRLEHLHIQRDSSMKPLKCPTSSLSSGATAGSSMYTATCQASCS
# Assay: qHTS of GLP-1 Receptor Agonists: LOPAC Validation (AID 624148);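 note: luminescence from a luciferase reporter switched on by cAMP; higher luminescence signal means agonism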
# Settings: GLP-1R agonist cell assay; series mostly up to 46.1 µM; activation: at the top concentration
# How it was run: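 Agonism scored as increased luciferase luminescence driven by cAMP in HEK293 clones carrying GLP-1R. Cells settled 12 hours, received compound for 4-6 hr at 37 deg C, 5% CO2, and were read after 12 min detection reagent at RT.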
row,SMILES,activation
1,Cc1cccc(C2CN(C)CCc3c2cc(O)c(O)c3Cl)c1 (stereo not given),12.4% (inactive)
2,O=c1[nH]c(=O)c2nc3ccccc3nc2[nH]1,0.421% (inactive)
3,NCCC1CCCC(CCN)N1 (stereo not given),0.899% (inactive)
4,Oc1cc2c(cc1O)C(c1ccccc1)CNCC2 (stereo not given),8.64% (inactive)
5,O=C(O)/C(=C/c1c(C(=O)O)[nH]c2cc(Cl)cc(Cl)c12)c1ccccc1,-1.88% (inactive)
6,O=C(O)Cc1c[nH]c2ccc(O)cc12,0.457% (inactive)
7,COc1ccc(CCN(C)CCc2ccc(OC)c(OC)c2)cc1OC,-1.4% (inactive)
8,NC1CONC1=O (stereo not given),0.823% (inactive)
9,CC(C)[C@H](NC(=O)OCc1ccccc1)C(=O)N[C@H](C=O)Cc1ccccc1 (Cbz-Val-Phe-aldehyde),1.47% (inactive)
10,N#CC(=C(\N)Sc1ccccc1N)/C(C#N)=C(/N)Sc1ccccc1N,-1.54% (inactive)
11,O=C1Cc2c([nH]c3ccc(Br)cc23)-c2ccccc2N1,1.48% (inactive)
12,COc1cc2c(CCNC(C)=O)c[nH]c2cc1O,3.68% (inactive)
13,COc1cc(/C=C(\C#N)C(=O)c2ccc(O)c(O)c2)cc(I)c1O,0.873% (inactive)
14,CCN1C(=O)C=CC1=O,0.604% (inactive)
15,NC(C(=O)N[C@@H]1C(=O)N2C(C(=O)O)=C(Cl)CS[C@H]12)c1ccccc1 (stereo not given in full),-1.13% (inactive)
16,O=c1ccn([C@@H]2O[C@H](COP(=O)(O)OP(=O)(O)O)[C@@H](O)[C@H]2O)c(=O)[nH]1,-0.415% (inactive)
17,NCCCNCCCCNCCCN,-1.91% (inactive)

row,SMILES,activation
1,C=CCN1CCc2c(cc(O)c(O)c2Cl)C(c2ccccc2)C1 (stereo not given),2.1% (inactive)
2,CCCc1c(-c2ccc(O)cc2)nn(-c2ccc(O)cc2)c1-c1ccc(O)cc1,10.3% (inactive)
3,CN(C)C(=O)/N=N/C(=O)N(C)C,-1% (inactive)
4,CNc1cc(NS(=O)(=O)c2ccc(N)cc2)nc(NC)n1,3.12% (inactive)
5,CCCCC[C@H](CC(=O)NO)C(=O)N[C@H](C(=O)N1CCC[C@H]1CO)C(C)C,0.512% (inactive)
6,O=C(O)C1CCCNC1 (stereo not given),-1.66% (inactive)
7,C=CCN1CCc2c(cc(O)c(O)c2Br)[C@@H](c2ccccc2)C1,5.61% (inactive)
8,COC(=O)C1=C(C)NC(C)=C([N+](=O)[O-])C1c1ccccc1C(F)(F)F (stereo not given),3.23% (inactive)
9,Cn1c(=O)c2[nH]c(-c3ccc(S(=O)(=O)O)cc3)nc2n(C)c1=O,0.819% (inactive)
10,C/C(=C\c1ccc(C(=O)O)cc1)c1ccc2c(c1)C(C)(C)CCC2(C)C,-1.29% (inactive)
11,Oc1ccc(Cn2cc[nH]c2=S)cc1,-1.75% (inactive)
12,O=C(O)C1CCNCC1,8.26% (inactive)
13,CC(N)(C(=O)O)c1ccc(C(=O)O)cc1 (stereo not given),-1.18% (inactive)
14,Nc1ccc(CCNc2ncnc3c2ncn3C2OC(CO)C(O)C2O)cc1 (stereo not given),16.6% (inactive)
15,NCCCCN,-1.27% (inactive)
16,CC(=O)C(C)=O,-1.79% (inactive)
17,CCCN(CCc1ccccc1)C1CCc2c(O)cccc2C1 (stereo not given),7.05% (inactive)

# Test system: not listed separately
# Assay: qHTS of Nrf2 Activators: LOPAC Validation (AID 624149)
# Settings: Nrf2/ARE reporter cell assay; series mostly up to 46.1 µM; activation: at the top concentration
# How it was run: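 AREc32 cells carrying an ARE-driven firefly luciferase were grown overnight in OPTI-MEM with 5% FBS, then exposed to compounds for 24 hr at 37 deg C. Luciferase signal was read after 30 min with Steady-Glo at RT.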
row,SMILES,activation
1,Oc1cc2c(cc1O)C(c1ccccc1)CNCC2 (stereo not given),-2.07% (inactive)
2,O=C(O)/C(=C/c1c(C(=O)O)[nH]c2cc(Cl)cc(Cl)c12)c1ccccc1,-0.737% (inactive)
3,O=C(O)Cc1c[nH]c2ccc(O)cc12,6.33% (inactive)
4,N#CC(=C(\N)Sc1ccccc1N)/C(C#N)=C(/N)Sc1ccccc1N,10.4% (inactive)
5,CCn1c(=O)[nH]c2cc(Cl)c(Cl)cc21,7.34% (inactive)
6,COc1cc2c(CCNC(C)=O)c[nH]c2cc1O,-1.76% (inactive)
7,COc1cc(/C=C(\C#N)C(=O)c2ccc(O)c(O)c2)cc(I)c1O,-2.21% (inactive)
8,NC(C(=O)N[C@@H]1C(=O)N2C(C(=O)O)=C(Cl)CS[C@H]12)c1ccccc1 (stereo not given in full),-1.05% (inactive)
9,C=CCN1CCc2c(cc(O)c(O)c2Cl)C(c2ccccc2)C1 (stereo not given),-1.58% (inactive)
10,CCCc1c(-c2ccc(O)cc2)nn(-c2ccc(O)cc2)c1-c1ccc(O)cc1,-1.96% (inactive)
11,CN(C)C(=O)/N=N/C(=O)N(C)C,0.249% (inactive)
12,NCC(O)c1ccc(O)c(O)c1 (stereo not given),-2.26% (inactive)
13,CNc1cc(NS(=O)(=O)c2ccc(N)cc2)nc(NC)n1,0.0192% (inactive)
14,CCCCC[C@H](CC(=O)NO)C(=O)N[C@H](C(=O)N1CCC[C@H]1CO)C(C)C,0.427% (inactive)
15,C=CCN1CCc2c(cc(O)c(O)c2Br)[C@@H](c2ccccc2)C1,-2.22% (inactive)
16,Cn1c(=O)c2[nH]c(-c3ccc(S(=O)(=O)O)cc3)nc2n(C)c1=O,-1.78% (inactive)
17,C/C(=C\c1ccc(C(=O)O)cc1)c1ccc2c(c1)C(C)(C)CCC2(C)C,-1.21% (inactive)
18,CN(C)S(=O)(=O)c1ccc2c(c1)/C(=C/c1cc3c([nH]1)CCCC3)C(=O)N2,1.24% (inactive)
19,CCN(CC)CCOC(=O)c1cc(Cl)c(N)cc1OC,-1.23% (inactive)
20,CC(=O)C(C)=O,-1.84% (inactive)
